# High-throughput results (PubChem)
# Shown are actives, neighbours in structure and some others; about 28% of the full set was active somewhere.
# CYP2C19 activ – cytochrome P450 2C19 (human) activation; P33261; recombinant CYP2C19, luciferin-H EGE luminescence; stronger effect = higher value; 0 = fully inhibited enzyme, 1 = untreated enzyme; activation factor at 5 µM; 96,000 tested, under 10 active; AID 1025;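 active means activation factor of at least 2 at 5 µM in the primary screen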;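 further: 0 = wells with 2.5 mM tranylcypromine and 1 = vehicle-only wells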
# PTK2B oligo ant – antagonists of human Pyk2 oligomerization. z-score (the deposit names both 25 µM and 10 µM). AID 1347419. hit rate 0.83% among 99,000. Q293 cells, Pyk2 FERM NanoBiT luminescence; stronger effect = lower value;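 active means Z-score of -3 or lower, scaled per plate to the spread of control and sample wells; inactive means z-score above -3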;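 further: negative z-score means lost luminescence so less FERM oligomerization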
# CYP2C9 act – activators of human CYP2C9 | recombinant CYP2C9, luciferin-H conversion, luminescence; stronger effect = higher value; factor 1 = untreated enzyme, 0 = blocked | hit rate 1.4% among 96,000 | activation factor at 5 µM | P11712;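 active means activation factor of 2 or more for CYP2C9 at a 5 µM dose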;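 further: 0 = sulfaphenazole-blocked wells and 1 = vehicle-only wells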
# Target sequence (P11712 whole entry, looked up): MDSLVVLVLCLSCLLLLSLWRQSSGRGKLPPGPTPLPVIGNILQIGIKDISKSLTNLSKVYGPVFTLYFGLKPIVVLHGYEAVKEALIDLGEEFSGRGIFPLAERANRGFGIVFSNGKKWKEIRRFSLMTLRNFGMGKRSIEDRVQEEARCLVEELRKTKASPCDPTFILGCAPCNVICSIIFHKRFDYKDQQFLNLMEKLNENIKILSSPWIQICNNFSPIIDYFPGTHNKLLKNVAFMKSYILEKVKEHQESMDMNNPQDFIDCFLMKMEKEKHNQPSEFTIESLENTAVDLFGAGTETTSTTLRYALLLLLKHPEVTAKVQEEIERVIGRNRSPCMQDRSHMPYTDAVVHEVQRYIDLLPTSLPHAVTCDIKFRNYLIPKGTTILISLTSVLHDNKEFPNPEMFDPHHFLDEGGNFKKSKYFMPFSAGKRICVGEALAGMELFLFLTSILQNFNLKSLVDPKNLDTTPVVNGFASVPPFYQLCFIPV
# CYP2C19 inh – inhibitors of human CYP2C19; inhibition, % at 5 µM; AID 778; hit rate 21% among 96,000; CYP2C19 Supersomes, luciferin-H EGE luminescence, 30 min; P33261;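 active means CYP2C19 inhibition above a set limit at 5 µM in the primary screen, cut at about 50% in these data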;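 further: plate controls were negative control wells for no effect and 2.5 mM tranylcypromine positive control for full effect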
# CYP2C9 inh – human CYP2C9 inhibition; AID 777; P11712; inhibition, % at 5 µM; hit rate 20% among 96,000; CYP2C9 Supersomes, luciferin-H conversion, luminescence;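 active means blocking of liver enzyme CYP2C9 beyond about 50% at 5 µM, limit read from the data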
# Numbers without * were called inactive; x = not tested or not shown.
SMILES,CYP2C19 activ,PTK2B oligo ant,CYP2C9 act,CYP2C19 inh,CYP2C9 inh
COc1ccc(C(C(=O)NC2CCCC2)N(Cc2ccc(C)cc2)C(=O)c2ccn[nH]2)cc1OC (stereo not drawn),0.9,1.1,0.8,13,20
COc1ccc(C)cc1-n1nnnc1SCC1CCCO1 (stereo not drawn),0,0.84,0.4,98*,55*
CC1CCCN(C(=O)C(C)Sc2nc(-c3ccccc3)cc(C(F)(F)F)n2)C1 (stereo not drawn),0.3,-0.38,0.4,71*,60*
Cc1cc(C(F)(F)F)nn1CCCNC(=O)c1cnccn1,0.5,-0.39,0.9,50*,8
Cc1ccc(Nc2c3c(nc4ncnn24)CC(C)CC3)cc1 (stereo not drawn),0.8,-1.2,0.8,22,23
Clc1ccc(C2=Nn3c(nnc3-c3cccs3)SC2)cc1,x,-0.13,x,x,x
COCCCNC(=O)Cn1ncc2c(=O)oc3ccccc3c21,1,1.3,1.1,3,-10
Cn1cc(S(=O)(=O)CC(=O)Nc2ccc(Br)cc2)c2ccccc21,0,x,1,99*,-1
CC(C)(C)C(=O)N1CCCC1C(=O)O (stereo not drawn),1.1,0.6,1.2,-8,-18
COc1cccc2cc(NC(=O)C3CCCCC3)c(=O)oc12,1,1.1,2.4*,4,-138
Cc1ccc(N2CC(C(=O)NCc3ccccn3)CC2=O)cc1 (stereo not drawn),0.8,0.76,0.7,17,26
CCNC(=O)COC(=O)c1cc(-c2ccc(OC)cc2)nc2ccccc12,0.8,-1.1,0.4,16,61*
Cc1cc(-c2csc(N)n2)c(C)n1CCc1ccccc1,0.2,0.96,0.3,84*,66*
O=C(OC1CCOC1=O)c1cc(-c2ccccc2)nc2ccccc12 (stereo not drawn),0.5,-0.32,0.1,49,88*
O=C(Nc1cccc(NC(=O)c2ccco2)c1)c1ccc2c(c1)OCO2,0.5,-0.56,0.7,50*,30
Cc1cc(=O)oc2cc(OC(C)C(=O)Nc3nccs3)ccc12 (stereo not drawn),0.2,0.2,0.2,81*,80*
COc1ccc(-c2noc(CSc3nc4sc(C)c(C)c4c(=O)n3-c3ccccc3)n2)cc1OC,1,-0.11,0.7,-2,27
Cc1nn(-c2ccccc2)c(N2CCCC2)c1/C=N/n1cnc2scc(-c3ccccc3)c2c1=O,0.9,-1.2,0.8,10,21
Cc1ccc(N(CC(=O)Nc2ccc3c(c2)OCCO3)S(=O)(=O)c2c(C)n[nH]c2C)cc1,0.4,-3.5*,0.3,62*,74*
CCOc1ccc(N(CC(=O)NCC2CCCO2)C(=O)CCC(=O)Nc2ccccn2)cc1 (stereo not drawn),x,0.49,x,x,x
Cc1cc(C)n(-c2cc(-c3ccccc3)nc(C)n2)n1,0.8,-0.18,0.8,22,22
Cc1cc(C)cc(OCC(=O)Nc2cccc(-c3nc4ncccc4o3)c2)c1,0.8,x,0.8,19,24
Cc1cc(C)cc(OCC(=O)NC2=NCCS2)c1,0.7,0.41,2.3*,28,-130
Cc1c(C(=O)OCC2CCCO2)[nH]c2c1C(=O)CC(c1ccc(N(C)C)cc1)C2 (stereo not drawn),0.8,x,0.1,21,92*
O=C(NC1CCCc2ccccc21)c1cncc(Br)c1 (stereo not drawn),0.8,0.09,0.9,18,11
SMILES,CYP2C19 activ,PTK2B oligo ant,CYP2C9 act,CYP2C19 inh,CYP2C9 inh
COc1cc(C)c(C)cc1S(=O)(=O)N1CCCCC1c1cccnc1 (stereo not drawn),0.2,-0.76,0.8,81*,24
Cc1c(Cl)ccc2c1NC(=O)[C@]21N[C@@H](CCC(N)=O)[C@H]2C(=O)N(c3ccc(F)cc3)C(=O)[C@H]21,0.7,-1.1,0.7,27,29
COc1ccc(CC(NC(C)=O)C(=O)NC2CCN(c3nc(C)cc(C)c3C#N)CC2)c(OC)c1 (stereo not drawn),0.1,0.56,0.4,86*,55*
CC(C)c1ccc(OCC(=O)NC(=S)Nc2ccc3c4c(cccc24)CC3)cc1,1,0.86,1.3,-4,-25
O=C(CSc1nc(-c2cccs2)cc(C(F)(F)F)n1)NCCCn1ccnc1,x,2.9,x,x,x
Cc1nn(-c2ccccc2)c2sc(C(=O)OCc3nnc(-c4ccccc4)o3)cc12,1,-0.4,0.5,2,55*
c1ccc(NCc2nc(-c3ccccc3)no2)cc1,0.1,-0.72,0.2,87*,76*
Cc1ccc(CCNC(=O)C2CCN(C(=O)N(C)C)CC2)cc1,0.9,-0.05,0.9,5,11
CC1CCCC(C)N1NC(=O)c1ccc(Cl)c(S(N)(=O)=O)c1 (stereo not drawn),1.3,x,1,-25,-4
O=C1/C(=C/c2ccccc2)CCCc2ccccc21,0.9,-0.63,0.9,15,6
O=C(Nc1ccc(Cc2ccncc2)cc1)C1CCC(N2C(=O)C3C4C=CC(C5CC45)C3C2=O)CC1 (stereo not drawn),0.6,-4.2*,0.3,40,74*
Cc1ccccc1NC(=S)NNc1ncc(C(F)(F)F)cc1Cl,0.2,0.99,1.2,77*,-17
COc1ccccc1CNC(=O)C1CCN(S(=O)(=O)c2c(C)noc2C)CC1,1,0.71,2*,0,-99
O=C(Nc1nccs1)c1nc(-c2ccccc2)n(-c2ccccc2)n1,1,-1.8,1,-4,-5
CCCCn1c(NCc2ccccc2O)nc2ccccc21,0.5,x,0.7,50,30
O=C1Nc2ccccc2C12OC1CCCCC1O2 (stereo not drawn),1.1,0.21,1.2,-14,-23
c1ccc(CN2CCC3(CC2)Nc2ccccc2CO3)cc1,0.1,0.81,0.9,91*,8
Cc1[nH]nc2c1C(C1CC=CCC1)C(C#N)=C(N)O2 (stereo not drawn),0.8,-0.77,0.5,24,46
Cc1c(C#N)c(SCC(N)=O)nc2c1CCCC2,0.8,0.6,1.1,21,-13
CCC(=O)NC(Nc1cc(C)cc(C)n1)(C(F)(F)F)C(F)(F)F,x,-0.11,x,x,x
Cc1cc(C(F)(F)F)n2ncc(C(=O)O)c2n1,1.2,x,2*,-22,-99
C=CCn1c(CCCOc2ccc(Cl)cc2Cl)nnc1SCC(=O)Nc1nccs1,1.1,-0.69,1.1,-9,-7
CCC(C)(c1ccc(C(=O)OC)s1)c1ccc(C(=O)OC)s1,0,-1.5,0,98*,98*
O=C(NCc1cccs1)c1cccc(N2CCCC2=O)c1,0.4,1.1,0.5,57*,54*
CCOC(=O)N1CCN(C(=O)CCc2c(C)nc3c(c(C)nn3-c3ccc(C)c(C)c3)c2C)CC1,0.7,-0.49,0.5,32,49
COc1ccc(N2C(C)=CS/C2=C(/C#N)c2nnc(N3CCOCC3)n2-c2ccccc2)cc1,0.8,-0.42,0.8,17,16
Cc1ccc(NC(=O)Cc2ccc(F)cc2)cc1,0,-0.03,0.8,97*,18
COc1cc(C(=O)Nc2cccc3ncccc23)cc(OC)c1OC,0.8,1.6,1.1,18,-8
